Measurements from PubChem BioAssay (Tox21).
Records with an inconclusive call do not appear. Calls of active or inactive are those of the source. Unless noted, calls come from the whole dose curve.

How the values were obtained:
[1] = Nuclear factor erythroid 2-related factor 2/antioxidant responsive element (Nrf2/ARE) small molecule agonists: qHTS cell viability counter screen in human keratinocytes (AID 1919968; active = well fitted curve in the direction sought with a large enough effect in the repeat runs; an effect the other way counts as inactive or inconclusive; note: nearly all actives have a fitted effect of over 55% in size)
Summary of the method: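 KeratinoSens HaCaT cells, 1,500/well, preincubated 5 h, then exposed to compounds in DMSO for 23 h at 37 C/5% CO2. Viability read as CellTiter-Fluor fluorescence after 1 h, in the same wells as the ARE-luciferase read.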

[2] = Nuclear factor erythroid 2-related factor 2/antioxidant responsive element (Nrf2/ARE) small molecule agonists: luciferase reporter gene qHTS assay in human keratinocytes (AID 1919969); note: nearly all actives have a fitted effect of over 35% in size
[3] = target: Gonadotropin-releasing hormone receptor (Homo sapiens) (UniProt P30968); assay: Human gonadotropin-releasing hormone receptor (GnRHR) small molecule agonists, calcium flux assay in GnRHR-HEK293 cells (AID 1920063); note: nearly all actives have a fitted effect of over 35% in size
Summary of the method: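 HEK293 cells stably expressing human GnRHR were dye-loaded for 1 h at 37 C. Compound was added in agonist mode and fluorescence (Ex/Em 480/540) recorded kinetically for 3 min. Fifteen concentrations, triplicates.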

[4] = target: KiSS-1 receptor (Homo sapiens) (UniProt Q969F8); assay: Human kisspeptin (KISS1R) small molecule agonists, calcium flux assay in KISS1R-HEK293 cells (AID 1920064; active = well fitted curve in the direction sought with a large enough effect in the repeat runs; an effect the other way counts as inactive or inconclusive)
Summary of the method: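 HEK293 cells stably expressing human KISS1R were loaded with calcium dye for 1 h at 37 C, then given compound; fluorescence (Ex/Em 480/540) was read kinetically for 3 min. Fifteen concentrations, triplicate.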

[5] = G protein-coupled receptor (GPCR) small molecule agonists, calcium flux assay: HEK293 wild type cell line counter screen (AID 1920065)
Summary of the method: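 Wild-type HEK293 cells plated 18 h, loaded with calcium dye 1 h at 37 C, then compounds added in agonist mode (ATP as positive control). Kinetic fluorescence Ex/Em 480/540 recorded 3 min at 1 sec intervals; 15 concentrations, triplicate.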

[6] = p53 small molecule agonists, cell-based qHTS assay with human liver microsomes: qHTS cell viability counter screen (AID 1963579); note: nearly all actives have a fitted effect of over 45% in size
Summary of the method: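 Cells carrying the p53 response-element beta-lactamase reporter are treated for 16 h at 37 C with test compounds in the presence of human liver microsomes and NADPH (both 0.5 mg/mL final); ATP-based CellTiter-Glo luminescence then reports viability.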

[7] = p53 small molecule agonists, cell-based qHTS assay: qHTS cell viability counter screen (AID 1963581); note: nearly all actives have a fitted effect of over 45% in size
Summary of the method: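 p53RE-bla HCT-116 cells, compounds added 5 h after plating and incubated 16 h at 37 C. Cytotoxicity measured in the same wells as intracellular ATP by CellTiter-Glo luminescence after 30 min at room temperature.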

[8] = target: 5-hydroxytryptamine receptor 2A (Homo sapiens) (UniProt P28223); assay: 5-hydroxytryptamine receptor 2A (HTR2A) small molecule antagonists, cell-based qHTS assay (AID 1963586); note: nearly all actives have a fitted effect of over 45% in size
Summary of the method: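 Antagonist-mode intracellular calcium assay: DOI (4 nM) added after 5 min compound pre-incubation at room temperature to dye-loaded HTR2A-CHO cells. Fluorescence followed for 3 min, sampled every second.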

[9] = target: 5-hydroxytryptamine receptor 2A (Homo sapiens) (UniProt P28223); assay: 5-hydroxytryptamine receptor 2A (HTR2A) small molecule agonists, cell-based qHTS assay (AID 1963587); note: nearly all actives have a fitted effect of over 30% in size
Summary of the method: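 CHO cells stably expressing human HTR2A, plated 18 h, loaded with calcium dye 1 h at 37 C. Agonist mode: compounds added and intracellular calcium fluorescence recorded kinetically for 2 min at 1 sec intervals.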

[10] = target: Muscarinic acetylcholine receptor M1 (Homo sapiens) (UniProt P11229); assay: Cholinergic receptor muscarinic 1 (CHRM1) small molecule antagonists, cell-based qHTS assay (AID 1963588); note: nearly all actives have a fitted effect of over 40% in size
Summary of the method: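 CHRM1-CHO calcium-flux assay, antagonist mode. Cells were seeded 18 h, dye-loaded 1 h at 37 C and given compound for 5 min at RT, then acetylcholine was added at 50nM. FDSS fluorescence was read 3 min; 15 concentrations, three runs.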

[11] = target: Muscarinic acetylcholine receptor M1 (Homo sapiens) (UniProt P11229); assay: Cholinergic receptor muscarinic 1 (CHRM1) small molecule agonists, cell-based qHTS assay (AID 1963589); note: nearly all actives have a fitted effect of over 35% in size
Summary of the method: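 CHO cells stably expressing human CHRM1 were loaded with calcium dye for 1 h at 37 C, then compound was added in agonist mode. Intracellular calcium fluorescence was followed kinetically at 1 s intervals. Fifteen concentrations were tested in three independent runs.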

[12] = cAMP Responsive Elements (CRE) small molecule agonists, cell-based qHTS assay (AID 1963590)
Summary of the method: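 CRE-bla HEK 293T cells, 2,000/well in DMEM with 10% dialyzed FBS and 25 mM HEPES, pre-incubated 18 h at 37 C, then exposed to compound 3 h at 37 C. Beta-lactamase reporter read with LiveBLAzer B/G FRET substrate after 2 h at room temperature.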

[13] = cAMP Responsive Elements (CRE) small molecule antagonists, cell-based qHTS assay (AID 1963591; active = well fitted inhibition curve with a large enough effect in the signal ratio in the repeat runs, not every such curve was filed as active; the % refers to the signal ratio)
Summary of the method: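 CRE-bla HEK293T cells plated 18 h, then given compound plus NKH477 at 0.25 uM final for 3 h at 37C. Beta-lactamase reporter read with LiveBLAzer B/G FRET substrate after 2 h at room temperature.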

[14] = target: Beta-2 adrenergic receptor (Homo sapiens) (UniProt P07550); assay: Adrenergic beta2 receptor (ADRB2) small molecule antagonists, cell-based qHTS assay (AID 1963592); note: series mostly up to about 92 µM; nearly all actives have a fitted effect of over 50% in size
Summary of the method: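 Cells (CHO, stable ADRB2 overexpression) incubated 18-20hr at 37C; compounds added from DMSO; agonist mix (1nM isoproterenol, 100uM IBMX, 25uM Ro-20-1724) added; 0.5hr RT; d2-cAMP and anti-cAMP-cryptate added; 1hr RT; 665/615 nm read.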

[15] = target: D(2) dopamine receptor (Homo sapiens) (UniProt P14416); assay: Dopamine D2 receptor (DRD2) small molecule agonists, cell-based qHTS assay (AID 1963594); note: nearly all actives have a fitted effect of over 35% in size
Summary of the method: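 HEK293 cells stably expressing human DRD2, pre-treated with PDE inhibitor Ro20-1724 (0.1 mM final) and compound 10 min at room temperature, then stimulated with NKH477 (200nM […]) for 30 min. cAMP read by HTRF (665/620 nm).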

[16] = target: D(2) dopamine receptor (Homo sapiens) (UniProt P14416); assay: Dopamine D2 receptor (DRD2) small molecule antagonists, cell-based qHTS assay (AID 1963595; active = well fitted inhibition curve with a large enough effect in the signal ratio in the repeat runs, with a control signal flat; the % refers to the signal ratio)
Summary of the method: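 Readout: HTRF cAMP, cAMP-d2 competing with cellular cAMP for anti-cAMP cryptate, read after 1 h. Cells: DRD2-HEK293. Conditions: 0.1 mM Ro20-1724, 12 nM quinpirole, 200 nM NKH477, 30 min RT.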

[17] = p53 small molecule agonists, cell-based qHTS assay with rat liver microsomes: qHTS cell viability counter screen (AID 1963580); note: nearly all actives have a fitted effect of over 45% in size
Summary of the method: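 Viability is assessed in parallel with the p53 reporter read: HCT-116 p53RE-bla cells receive compounds plus rat microsomes and NADPH (0.5 mg/mL final apiece), incubate 16 h at 37 C, and then CellTiter-Glo luminescence is recorded.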

[18] = target: Beta-2 adrenergic receptor (Homo sapiens) (UniProt P07550); assay: Adrenergic beta2 receptor (ADRB2) small molecule agonists, cell-based qHTS assay (AID 1963593);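 note: CHO cells stably overexpressing human ADRB2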
Summary of the method: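 CHO cells stably over-expressing ADRB2 were plated overnight at 37C, then dosed with compounds plus a stimulation mix containing 100uM IBMX and 25uM Ro-20-1724 for 0.5hr at room temperature. cAMP was measured by HTRF competition, 1hr.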
% is set by controls: 0 for no effect and ±100 for the full control effect.

5-hydroxytryptamine receptor 2A (Homo sapiens), sequence (P28223 whole entry, looked up): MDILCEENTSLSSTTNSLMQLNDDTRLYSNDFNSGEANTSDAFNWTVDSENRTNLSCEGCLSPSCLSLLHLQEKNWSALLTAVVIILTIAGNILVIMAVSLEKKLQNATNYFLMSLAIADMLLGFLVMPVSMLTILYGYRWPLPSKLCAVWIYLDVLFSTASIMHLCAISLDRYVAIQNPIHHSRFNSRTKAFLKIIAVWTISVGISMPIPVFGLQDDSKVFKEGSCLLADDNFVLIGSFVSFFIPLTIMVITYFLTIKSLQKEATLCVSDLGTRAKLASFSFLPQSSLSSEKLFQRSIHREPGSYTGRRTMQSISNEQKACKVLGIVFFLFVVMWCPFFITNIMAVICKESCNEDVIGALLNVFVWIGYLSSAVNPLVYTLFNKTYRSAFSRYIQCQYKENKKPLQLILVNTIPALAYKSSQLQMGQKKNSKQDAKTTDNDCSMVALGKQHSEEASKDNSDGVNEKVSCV
KiSS-1 receptor (Homo sapiens), sequence (Q969F8 whole entry, looked up): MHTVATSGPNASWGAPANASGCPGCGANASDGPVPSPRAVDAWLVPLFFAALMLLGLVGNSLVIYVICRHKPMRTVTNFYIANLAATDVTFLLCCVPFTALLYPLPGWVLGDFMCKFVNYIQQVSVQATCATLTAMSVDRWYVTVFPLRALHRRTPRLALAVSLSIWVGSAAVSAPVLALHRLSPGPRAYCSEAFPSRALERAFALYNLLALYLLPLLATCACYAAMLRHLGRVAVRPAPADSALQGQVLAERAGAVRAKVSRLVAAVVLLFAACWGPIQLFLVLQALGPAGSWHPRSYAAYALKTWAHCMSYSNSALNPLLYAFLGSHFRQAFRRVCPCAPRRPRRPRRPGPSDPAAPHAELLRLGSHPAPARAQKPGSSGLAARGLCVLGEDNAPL
Beta-2 adrenergic receptor (Homo sapiens), sequence (P07550 whole entry, looked up): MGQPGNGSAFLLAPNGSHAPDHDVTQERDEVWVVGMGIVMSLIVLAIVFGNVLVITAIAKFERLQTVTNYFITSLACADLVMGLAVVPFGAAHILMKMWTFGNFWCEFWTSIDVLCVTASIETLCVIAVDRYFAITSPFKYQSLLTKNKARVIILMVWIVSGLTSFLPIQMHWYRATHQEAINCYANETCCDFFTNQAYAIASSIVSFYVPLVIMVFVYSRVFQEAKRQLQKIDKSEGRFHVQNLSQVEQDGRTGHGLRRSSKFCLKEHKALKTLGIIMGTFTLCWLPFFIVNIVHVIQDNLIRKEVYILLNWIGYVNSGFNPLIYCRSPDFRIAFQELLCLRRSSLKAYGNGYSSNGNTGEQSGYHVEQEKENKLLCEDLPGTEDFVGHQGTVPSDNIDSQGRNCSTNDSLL
Muscarinic acetylcholine receptor M1 (Homo sapiens), sequence (P11229 whole entry, looked up): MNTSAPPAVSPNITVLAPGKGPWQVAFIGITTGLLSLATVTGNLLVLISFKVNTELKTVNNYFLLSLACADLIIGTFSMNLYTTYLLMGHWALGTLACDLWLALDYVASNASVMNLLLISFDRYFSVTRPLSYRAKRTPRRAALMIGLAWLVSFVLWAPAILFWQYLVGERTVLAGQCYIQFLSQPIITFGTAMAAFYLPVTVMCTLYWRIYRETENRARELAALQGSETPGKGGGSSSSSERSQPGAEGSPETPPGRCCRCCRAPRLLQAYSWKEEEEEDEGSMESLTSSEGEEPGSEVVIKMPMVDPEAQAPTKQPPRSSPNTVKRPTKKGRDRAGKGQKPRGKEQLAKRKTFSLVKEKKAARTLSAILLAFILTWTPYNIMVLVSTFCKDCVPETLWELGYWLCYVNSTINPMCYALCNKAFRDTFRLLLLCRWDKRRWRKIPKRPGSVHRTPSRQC
Gonadotropin-releasing hormone receptor (Homo sapiens), sequence (P30968 whole entry, looked up): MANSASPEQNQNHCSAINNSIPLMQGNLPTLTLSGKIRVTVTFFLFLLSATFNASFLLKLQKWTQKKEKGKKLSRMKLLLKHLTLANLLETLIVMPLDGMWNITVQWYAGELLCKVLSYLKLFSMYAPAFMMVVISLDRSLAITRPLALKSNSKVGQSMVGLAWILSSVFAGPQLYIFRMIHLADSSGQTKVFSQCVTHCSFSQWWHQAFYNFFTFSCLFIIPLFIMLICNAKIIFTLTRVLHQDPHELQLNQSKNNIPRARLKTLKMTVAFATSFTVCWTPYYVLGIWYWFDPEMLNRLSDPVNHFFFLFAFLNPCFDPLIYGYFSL
D(2) dopamine receptor (Homo sapiens), sequence (P14416 whole entry, looked up): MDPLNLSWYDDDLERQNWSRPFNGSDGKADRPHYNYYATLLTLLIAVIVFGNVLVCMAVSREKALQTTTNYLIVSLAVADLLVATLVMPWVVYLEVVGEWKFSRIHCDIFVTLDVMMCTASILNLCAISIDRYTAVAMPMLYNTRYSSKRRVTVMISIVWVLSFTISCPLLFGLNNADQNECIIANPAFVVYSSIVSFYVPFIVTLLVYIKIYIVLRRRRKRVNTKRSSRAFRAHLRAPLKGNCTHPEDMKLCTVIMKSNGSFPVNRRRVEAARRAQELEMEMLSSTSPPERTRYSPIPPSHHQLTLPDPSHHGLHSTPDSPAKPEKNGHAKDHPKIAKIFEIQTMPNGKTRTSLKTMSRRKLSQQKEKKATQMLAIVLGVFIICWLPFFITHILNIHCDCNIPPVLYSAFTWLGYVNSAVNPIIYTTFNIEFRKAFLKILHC

C=CCCCCCCCCOC(C)=O
inactive: Potency [1] | Potency [2] | Potency [3] | Potency [4] | Potency [5] | Potency [6] | Potency [7] | Potency [8] | Potency [9] | Potency [10] | Potency [11] | Potency [12] | Potency [13] | Potency [14] | Potency [15] | Potency [16]

Brc1cc(Br)c(Oc2cc(Br)c(Br)cc2Br)cc1Br
inactive: Potency [1] | Potency [2] | Potency [3] | Potency [4] | Potency [5] | Potency [6] | Potency [17] | Potency [9] | Potency [10] | Potency [11] | Potency [12] | Potency [13] | Potency [14] | Potency [15] | Potency [16]

Cc1c(O)cccc1O
inactive: Potency [1] | Potency [2] | Potency [3] | Potency [4] | Potency [5] | Potency [6] | Potency [7] | Potency [8] | Potency [10] | Potency [11] | Potency [12] | Potency [13] | Potency [14] | Potency [18] | Potency [15] | Potency [16]

CCCCN(CCO)CCCC
inactive: Potency [1] | Potency [2] | Potency [3] | Potency [4] | Potency [5] | Potency [6] | Potency [7] | Potency [8] | Potency [9] | Potency [10] | Potency [11] | Potency [12] | Potency [13] | Potency [18] | Potency [15] | Potency [16]

C=CCOC(=O)COCCC(C)C
inactive: Potency [1] | Potency [2] | Potency [3] | Potency [4] | Potency [5] | Potency [6] | Potency [7] | Potency [9] | Potency [10] | Potency [11] | Potency [12] | Potency [14] | Potency [15] | Potency [16]

CCOc1ccc(NC(N)=O)cc1
inactive: Potency [1] | Potency [2] | Potency [3] | Potency [4] | Potency [5] | Potency [6] | Potency [7] | Potency [8] | Potency [9] | Potency [10] | Potency [11] | Potency [12] | Potency [13] | Potency [14] | Potency [15] | Potency [16]

C=C(C)C(=O)OCCCCCCCCCCCCCCCCCC
inactive: activity change, negative = cytotoxicity [1] 0.16% [at 19 µM] | activity, positive = activation [2] -9.09% [at 19 µM] | activity change [3] 1.34% [at 11.8 µM, active compounds read high] | activation [4] 1.35% [at 15.8 µM] | activation [5] 0.174% [at 11.8 µM] | activity change, negative = cytotoxicity [6] -5.03% [at 13.5 µM] | activity change, negative = cytotoxicity [7] -0.723% [at 13.5 µM] | activity, negative = inhibition [8] -3.48% [at 12.7 µM] | activation [9] -0.137% [at 15.9 µM] | activity, negative = inhibition [10] -12.8% [at 12.6 µM] | activation [11] 0.19% [at 15.8 µM] | activation [12] -2.05% [at 19 µM] | activity change, negative = inhibition [13] -19.6% [at 18.9 µM] | activation [18] -0.576% [at 19 µM] | activation [15] -1.1% [at 19 µM] | activity change, negative = inhibition [16] -0.773% [at 18.9 µM]
